Our source for the binding signal values is publication PMC7862700, “An all-to-all approach to the identification of sequence-specific readers for epigenetic DNA modifications on cytosine”.

Holding throughout (test): DAPPL (digital affinity profiling via proximity ligation, sequencing); 10 mM Tris-HCl pH 7.5, 50 mM NaCl, 1 mM DTT, 4% glycerol, room temperature, 30 min; GST-TFs on glutathione beads, 16-mer random dsDNA library, 0.1% formaldehyde crosslink after washing; high values mean tight binding
In one test the target is T1, FLI1 (Homo sapiens, UniProt Q01543 1-452).
T1 sequence: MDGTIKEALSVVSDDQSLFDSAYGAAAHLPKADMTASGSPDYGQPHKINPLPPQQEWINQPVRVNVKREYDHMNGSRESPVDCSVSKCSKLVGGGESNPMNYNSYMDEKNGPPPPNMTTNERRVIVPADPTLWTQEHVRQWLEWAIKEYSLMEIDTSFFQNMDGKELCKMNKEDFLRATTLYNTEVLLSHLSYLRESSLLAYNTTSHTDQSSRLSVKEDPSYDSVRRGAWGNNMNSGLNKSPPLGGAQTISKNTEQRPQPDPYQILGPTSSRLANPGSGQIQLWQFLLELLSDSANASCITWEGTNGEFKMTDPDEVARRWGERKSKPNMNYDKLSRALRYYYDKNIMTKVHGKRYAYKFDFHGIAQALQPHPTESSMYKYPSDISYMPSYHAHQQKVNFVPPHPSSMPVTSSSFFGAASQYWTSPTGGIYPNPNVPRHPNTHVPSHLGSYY
The note with it: protein: recombinant; tags: N-terminal GST; dsDNA, one strand shown. The procedure, abridged:
(§1)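 Binding signal is defined as a hexamer's read frequency for one factor over its frequency for the tag-only sample. To obtain reads, GST-fused human transcription factors were expressed in yeast, captured on glutathione beads, barcoded with DNA and pooled with that sample. Pools met 200 nmole of a 16-mer random double-stranded DNA library in Tris/NaCl/DTT/glycerol buffer for 30 min at room temperature before washing, 0.1% formaldehyde crosslinking, proximity ligation (BsaI/T4 ligase, 1 h, 37 °C), PCR and Illumina NextSeq500 sequencing.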

For a further test, the target named is T2, ELK1 (Homo sapiens, UniProt P19419 1-428).
T2 sequence: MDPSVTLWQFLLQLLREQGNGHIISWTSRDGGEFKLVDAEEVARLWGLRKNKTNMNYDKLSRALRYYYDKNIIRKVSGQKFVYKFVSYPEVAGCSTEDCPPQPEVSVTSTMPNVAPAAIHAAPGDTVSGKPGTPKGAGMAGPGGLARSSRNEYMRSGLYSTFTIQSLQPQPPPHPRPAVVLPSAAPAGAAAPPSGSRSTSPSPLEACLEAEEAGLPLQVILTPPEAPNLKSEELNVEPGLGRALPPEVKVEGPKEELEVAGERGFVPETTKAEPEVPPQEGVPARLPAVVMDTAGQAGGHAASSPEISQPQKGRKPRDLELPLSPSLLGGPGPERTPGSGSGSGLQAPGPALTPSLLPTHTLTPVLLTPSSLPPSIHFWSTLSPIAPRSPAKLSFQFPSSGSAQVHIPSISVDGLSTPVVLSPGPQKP
The note with it: protein: recombinant; tags: N-terminal GST; dsDNA, one strand shown. The procedure, abridged:
as §1

The next test has as its target T3, GABPA (Homo sapiens, UniProt Q06546 1-454).
T3 sequence: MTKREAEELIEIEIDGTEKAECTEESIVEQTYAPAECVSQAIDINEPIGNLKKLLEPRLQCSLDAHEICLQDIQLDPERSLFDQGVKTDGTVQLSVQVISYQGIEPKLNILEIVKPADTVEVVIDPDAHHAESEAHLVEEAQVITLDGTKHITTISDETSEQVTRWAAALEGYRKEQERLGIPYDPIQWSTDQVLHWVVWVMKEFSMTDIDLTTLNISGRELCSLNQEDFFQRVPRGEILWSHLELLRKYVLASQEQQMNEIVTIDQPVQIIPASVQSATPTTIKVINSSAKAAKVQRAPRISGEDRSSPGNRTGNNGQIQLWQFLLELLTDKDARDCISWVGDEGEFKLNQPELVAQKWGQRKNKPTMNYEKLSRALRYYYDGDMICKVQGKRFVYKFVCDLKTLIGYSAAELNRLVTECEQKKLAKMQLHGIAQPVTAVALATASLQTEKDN
The note with it: protein: recombinant; tags: N-terminal GST; dsDNA, one strand shown. The method in brief:
as §1

The next test addresses T4, ERG (Homo sapiens, UniProt P11308 1-479).
T4 sequence: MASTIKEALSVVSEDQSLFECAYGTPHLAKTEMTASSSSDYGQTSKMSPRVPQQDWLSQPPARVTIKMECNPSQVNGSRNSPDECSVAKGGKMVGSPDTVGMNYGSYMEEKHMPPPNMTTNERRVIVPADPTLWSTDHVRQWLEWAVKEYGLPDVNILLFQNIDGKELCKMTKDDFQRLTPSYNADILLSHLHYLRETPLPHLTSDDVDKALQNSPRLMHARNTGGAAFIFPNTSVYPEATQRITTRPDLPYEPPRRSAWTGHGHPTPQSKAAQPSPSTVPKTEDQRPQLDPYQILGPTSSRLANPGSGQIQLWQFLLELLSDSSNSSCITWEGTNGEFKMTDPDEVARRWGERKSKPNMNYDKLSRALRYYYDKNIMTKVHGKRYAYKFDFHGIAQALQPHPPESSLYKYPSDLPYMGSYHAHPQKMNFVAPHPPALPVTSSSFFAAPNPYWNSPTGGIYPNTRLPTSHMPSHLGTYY
The note with it: protein: recombinant; tags: N-terminal GST; dsDNA, one strand shown. The method in brief:
as §1

In a further test the target is ELF1 (Homo sapiens, UniProt P32519 1-619). The note with it: protein: recombinant; tags: N-terminal GST; dsDNA, one strand shown. The method in brief:
as §1

The target of a further test is T5, EHF (Homo sapiens, UniProt Q9NZC4 1-300).
T5 sequence: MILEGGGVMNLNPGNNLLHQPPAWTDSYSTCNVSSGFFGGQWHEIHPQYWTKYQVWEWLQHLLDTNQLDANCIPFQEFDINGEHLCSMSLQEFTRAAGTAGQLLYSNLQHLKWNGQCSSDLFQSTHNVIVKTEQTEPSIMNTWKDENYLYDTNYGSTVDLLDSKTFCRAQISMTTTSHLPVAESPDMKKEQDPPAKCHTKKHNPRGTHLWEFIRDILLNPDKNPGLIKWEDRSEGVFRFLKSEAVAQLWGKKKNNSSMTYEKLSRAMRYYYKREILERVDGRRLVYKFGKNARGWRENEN
The note with it: protein: recombinant; tags: N-terminal GST; dsDNA, one strand shown. The procedure, abridged: as §1

Another test has as its target SPI1 (Homo sapiens, UniProt P17947 1-270). The note with it: protein: recombinant; tags: N-terminal GST; dsDNA, one strand shown. The procedure, abridged:
as §1

The target in the next test is SPIB (Homo sapiens, UniProt Q01892 1-262). The note with it: protein: recombinant; tags: N-terminal GST; dsDNA, one strand shown. The method in brief: as §1
Sequence of SPIB (Q01892 whole entry): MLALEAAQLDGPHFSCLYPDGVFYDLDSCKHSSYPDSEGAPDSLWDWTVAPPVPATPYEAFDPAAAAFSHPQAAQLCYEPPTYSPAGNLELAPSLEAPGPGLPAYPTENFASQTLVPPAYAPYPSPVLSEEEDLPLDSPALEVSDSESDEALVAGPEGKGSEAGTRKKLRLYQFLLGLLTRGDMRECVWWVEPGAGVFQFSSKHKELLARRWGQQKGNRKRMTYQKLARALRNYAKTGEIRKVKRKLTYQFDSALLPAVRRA
In a further test the target is T6, ELK3 (Homo sapiens, UniProt P41970 1-407).
T6 sequence: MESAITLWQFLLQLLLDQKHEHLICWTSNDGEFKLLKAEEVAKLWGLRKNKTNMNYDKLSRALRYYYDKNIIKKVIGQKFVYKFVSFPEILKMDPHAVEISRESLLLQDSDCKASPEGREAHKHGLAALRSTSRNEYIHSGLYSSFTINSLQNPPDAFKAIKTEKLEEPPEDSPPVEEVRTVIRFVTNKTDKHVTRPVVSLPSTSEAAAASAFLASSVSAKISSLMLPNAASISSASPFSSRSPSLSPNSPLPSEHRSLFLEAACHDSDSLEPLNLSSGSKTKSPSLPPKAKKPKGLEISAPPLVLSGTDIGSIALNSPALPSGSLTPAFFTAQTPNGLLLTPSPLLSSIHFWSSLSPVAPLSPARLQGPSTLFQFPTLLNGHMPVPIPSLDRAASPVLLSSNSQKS
The note with it: protein: recombinant; tags: N-terminal GST; dsDNA, one strand shown. The procedure, abridged:
as §1

A further test deals with ETV5 (Homo sapiens, UniProt P41161 1-510). The note with it: protein: recombinant; tags: N-terminal GST; dsDNA, one strand shown. The method in brief: as §1
Sequence of ETV5 (P41161 whole entry): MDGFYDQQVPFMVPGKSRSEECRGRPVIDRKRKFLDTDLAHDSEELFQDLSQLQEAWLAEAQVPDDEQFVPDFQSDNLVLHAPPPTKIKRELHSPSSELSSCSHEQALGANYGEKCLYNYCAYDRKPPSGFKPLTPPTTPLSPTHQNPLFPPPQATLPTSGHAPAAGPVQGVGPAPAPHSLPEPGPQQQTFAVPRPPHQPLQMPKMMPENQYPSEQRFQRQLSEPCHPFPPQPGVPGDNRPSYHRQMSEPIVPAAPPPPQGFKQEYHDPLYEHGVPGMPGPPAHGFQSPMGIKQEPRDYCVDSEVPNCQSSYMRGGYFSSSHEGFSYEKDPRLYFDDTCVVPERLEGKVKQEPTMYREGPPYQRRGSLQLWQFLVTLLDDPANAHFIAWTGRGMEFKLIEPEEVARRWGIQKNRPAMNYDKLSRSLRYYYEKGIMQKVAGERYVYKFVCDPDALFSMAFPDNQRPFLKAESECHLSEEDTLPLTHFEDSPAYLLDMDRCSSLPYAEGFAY
The next test concerns the target HSF1 (Homo sapiens, UniProt Q00613 1-529). The note with it: protein: recombinant; tags: N-terminal GST; chain copies: 3; dsDNA, one strand shown. The method in brief:
as §1

A further test has as its target ELF4 (Homo sapiens, UniProt Q99607 1-663). The note with it: protein: recombinant; tags: N-terminal GST; dsDNA, one strand shown. The method in brief:
as §1

In a further test the target is T7, ELK4 (Homo sapiens, UniProt P28324-2 1-405).
T7 sequence: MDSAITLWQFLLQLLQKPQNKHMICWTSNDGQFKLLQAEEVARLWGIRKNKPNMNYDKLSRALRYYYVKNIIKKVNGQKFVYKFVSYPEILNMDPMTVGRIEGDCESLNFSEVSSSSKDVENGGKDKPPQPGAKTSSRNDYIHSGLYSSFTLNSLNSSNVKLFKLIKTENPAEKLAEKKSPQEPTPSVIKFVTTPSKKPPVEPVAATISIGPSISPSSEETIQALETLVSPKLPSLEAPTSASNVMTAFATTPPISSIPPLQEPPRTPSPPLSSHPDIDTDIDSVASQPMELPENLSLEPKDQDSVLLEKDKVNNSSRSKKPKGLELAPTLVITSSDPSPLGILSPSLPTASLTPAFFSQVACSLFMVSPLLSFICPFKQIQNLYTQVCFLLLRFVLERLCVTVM
The note with it: protein: recombinant; tags: N-terminal GST; dsDNA, one strand shown. The method in brief: as §1

A further test has as its target T8, ETV2 (Homo sapiens, UniProt O00321 1-342).
T8 sequence: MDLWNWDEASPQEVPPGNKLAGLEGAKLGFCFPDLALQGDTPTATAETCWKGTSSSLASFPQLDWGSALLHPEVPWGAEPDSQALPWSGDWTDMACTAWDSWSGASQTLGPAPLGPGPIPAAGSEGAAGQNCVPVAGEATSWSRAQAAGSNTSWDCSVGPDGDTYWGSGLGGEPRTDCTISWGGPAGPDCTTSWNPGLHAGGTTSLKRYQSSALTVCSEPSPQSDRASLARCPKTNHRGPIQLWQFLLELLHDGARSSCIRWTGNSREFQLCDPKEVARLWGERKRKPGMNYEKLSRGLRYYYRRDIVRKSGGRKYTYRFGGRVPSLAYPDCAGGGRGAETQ
The note with it: protein: recombinant; tags: N-terminal GST; dsDNA, one strand shown. The procedure, abridged:
as §1

The target in the next test is T9, ELF3 (Homo sapiens, UniProt P78545 1-371).
T9 sequence: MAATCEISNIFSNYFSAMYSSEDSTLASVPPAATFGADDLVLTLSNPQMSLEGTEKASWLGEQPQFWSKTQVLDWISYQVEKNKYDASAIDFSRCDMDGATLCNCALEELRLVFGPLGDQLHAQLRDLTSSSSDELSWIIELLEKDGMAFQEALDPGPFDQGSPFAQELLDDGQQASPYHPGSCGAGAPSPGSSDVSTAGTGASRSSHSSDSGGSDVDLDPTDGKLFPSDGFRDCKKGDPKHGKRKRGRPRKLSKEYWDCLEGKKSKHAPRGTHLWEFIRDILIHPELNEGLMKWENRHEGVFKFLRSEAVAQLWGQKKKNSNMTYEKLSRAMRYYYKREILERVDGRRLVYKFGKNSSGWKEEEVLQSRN
The note with it: protein: recombinant; tags: N-terminal GST; dsDNA, one strand shown. The method in brief:
as §1

Another test concerns the target CRX (Homo sapiens, UniProt O43186 1-299). The note with it: protein: recombinant; tags: N-terminal GST; dsDNA, one strand shown. The method in brief:
as §1

A further test has as its target ETV1 (Homo sapiens, UniProt P50549 1-477). The note with it: protein: recombinant; tags: N-terminal GST; dsDNA, one strand shown. The procedure, abridged:
as §1

Sequence of ELF1 (P32519 whole entry): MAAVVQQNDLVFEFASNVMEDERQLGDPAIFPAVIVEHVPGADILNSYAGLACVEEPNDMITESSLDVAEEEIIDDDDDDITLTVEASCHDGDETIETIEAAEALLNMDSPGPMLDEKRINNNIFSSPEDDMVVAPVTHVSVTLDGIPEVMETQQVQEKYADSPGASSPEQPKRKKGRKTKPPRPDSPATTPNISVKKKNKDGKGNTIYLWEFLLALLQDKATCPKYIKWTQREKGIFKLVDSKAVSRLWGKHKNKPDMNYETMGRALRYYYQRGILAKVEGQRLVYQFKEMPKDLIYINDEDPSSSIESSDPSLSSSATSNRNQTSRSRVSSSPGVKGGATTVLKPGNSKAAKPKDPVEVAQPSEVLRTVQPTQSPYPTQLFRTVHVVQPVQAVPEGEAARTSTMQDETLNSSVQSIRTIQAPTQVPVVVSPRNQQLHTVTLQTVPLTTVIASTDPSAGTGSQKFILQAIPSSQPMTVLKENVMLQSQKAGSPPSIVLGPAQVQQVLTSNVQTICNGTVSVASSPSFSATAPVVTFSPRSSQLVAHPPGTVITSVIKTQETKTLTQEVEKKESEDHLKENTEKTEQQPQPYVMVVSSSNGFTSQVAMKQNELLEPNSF
Sequence of CRX (O43186 whole entry): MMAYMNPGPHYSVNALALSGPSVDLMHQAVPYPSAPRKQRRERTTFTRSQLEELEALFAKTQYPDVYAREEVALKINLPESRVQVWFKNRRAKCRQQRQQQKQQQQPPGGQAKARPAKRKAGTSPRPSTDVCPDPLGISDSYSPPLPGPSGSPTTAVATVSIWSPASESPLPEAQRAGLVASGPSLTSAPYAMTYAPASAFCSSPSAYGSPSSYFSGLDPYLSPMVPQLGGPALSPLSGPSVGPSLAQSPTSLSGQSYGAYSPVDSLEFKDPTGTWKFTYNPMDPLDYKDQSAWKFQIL
Sequence of HSF1 (Q00613 whole entry): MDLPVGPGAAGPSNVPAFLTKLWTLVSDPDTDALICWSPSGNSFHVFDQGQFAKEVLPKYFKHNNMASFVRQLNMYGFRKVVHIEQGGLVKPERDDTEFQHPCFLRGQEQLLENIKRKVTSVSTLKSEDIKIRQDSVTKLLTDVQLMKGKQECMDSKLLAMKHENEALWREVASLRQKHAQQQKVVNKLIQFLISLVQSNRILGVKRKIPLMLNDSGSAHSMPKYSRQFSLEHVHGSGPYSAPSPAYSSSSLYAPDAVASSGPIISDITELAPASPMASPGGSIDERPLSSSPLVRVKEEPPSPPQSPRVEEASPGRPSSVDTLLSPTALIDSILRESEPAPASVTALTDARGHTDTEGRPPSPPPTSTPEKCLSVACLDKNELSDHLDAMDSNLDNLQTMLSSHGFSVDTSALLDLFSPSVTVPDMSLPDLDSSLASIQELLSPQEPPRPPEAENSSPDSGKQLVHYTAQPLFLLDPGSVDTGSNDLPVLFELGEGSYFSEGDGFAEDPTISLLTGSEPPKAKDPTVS
Sequence of ETV1 (P50549 whole entry): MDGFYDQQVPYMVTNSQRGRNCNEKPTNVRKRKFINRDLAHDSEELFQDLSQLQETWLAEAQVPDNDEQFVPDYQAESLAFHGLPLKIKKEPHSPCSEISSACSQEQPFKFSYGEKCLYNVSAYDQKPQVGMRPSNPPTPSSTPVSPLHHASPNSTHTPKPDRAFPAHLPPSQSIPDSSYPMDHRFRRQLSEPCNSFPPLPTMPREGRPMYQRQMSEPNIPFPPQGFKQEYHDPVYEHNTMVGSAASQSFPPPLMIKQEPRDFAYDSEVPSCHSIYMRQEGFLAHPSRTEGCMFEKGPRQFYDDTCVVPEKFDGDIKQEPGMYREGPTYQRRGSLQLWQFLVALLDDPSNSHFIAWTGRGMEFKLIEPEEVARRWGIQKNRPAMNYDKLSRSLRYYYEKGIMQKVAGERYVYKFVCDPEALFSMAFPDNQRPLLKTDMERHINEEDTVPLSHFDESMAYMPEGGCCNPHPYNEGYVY
Sequence of ELF4 (Q99607 whole entry): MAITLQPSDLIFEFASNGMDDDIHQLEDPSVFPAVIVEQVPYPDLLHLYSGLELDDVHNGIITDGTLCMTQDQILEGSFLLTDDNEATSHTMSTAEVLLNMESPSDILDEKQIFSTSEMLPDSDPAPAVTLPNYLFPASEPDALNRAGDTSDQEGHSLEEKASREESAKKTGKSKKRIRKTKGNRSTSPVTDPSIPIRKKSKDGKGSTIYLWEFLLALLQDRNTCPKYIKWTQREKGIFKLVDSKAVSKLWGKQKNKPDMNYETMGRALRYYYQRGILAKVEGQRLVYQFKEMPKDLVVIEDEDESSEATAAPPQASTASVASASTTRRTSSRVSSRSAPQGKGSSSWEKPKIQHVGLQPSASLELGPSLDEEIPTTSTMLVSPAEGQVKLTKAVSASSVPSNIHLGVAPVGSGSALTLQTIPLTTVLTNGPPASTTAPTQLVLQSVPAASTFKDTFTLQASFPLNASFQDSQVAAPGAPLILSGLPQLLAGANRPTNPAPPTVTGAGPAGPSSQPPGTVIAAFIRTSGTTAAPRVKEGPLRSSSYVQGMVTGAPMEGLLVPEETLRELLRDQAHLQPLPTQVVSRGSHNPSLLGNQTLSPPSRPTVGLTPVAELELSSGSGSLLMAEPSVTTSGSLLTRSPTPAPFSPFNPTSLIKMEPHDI

Regarding TTAGGT, the binding signal was 1.11 fold enrichment (6-mer frequency, TF over GST control) in the test with FLI1; 1.12 fold enrichment (6-mer frequency, TF over GST control) in the test with ELK1; 1.2 fold enrichment (6-mer frequency, TF over GST control) with GABPA; 1.08 fold enrichment (6-mer frequency, TF over GST control) in the test with ERG; 1.03 fold enrichment (6-mer frequency, TF over GST control) with ELF1; 1.1 fold enrichment (6-mer frequency, TF over GST control) with EHF. In addition, the binding signal was 1.02 fold enrichment (6-mer frequency, TF over GST control) with SPI1; 1.12 fold enrichment (6-mer frequency, TF over GST control) with SPIB; 1.17 fold enrichment (6-mer frequency, TF over GST control) with ELK3; 1.12 fold enrichment (6-mer frequency, TF over GST control) with ETV5; 1.28 fold enrichment (6-mer frequency, TF over GST control) with HSF1; 1.08 fold enrichment (6-mer frequency, TF over GST control) in the test with ELF4. Besides, the binding signal is 1.26 fold enrichment (6-mer frequency, TF over GST control) with ELK4; 1 fold enrichment (6-mer frequency, TF over GST control) with ETV2; 1.15 fold enrichment (6-mer frequency, TF over GST control) with ELF3; 1.82 fold enrichment (6-mer frequency, TF over GST control) in the test with CRX; 1.04 fold enrichment (6-mer frequency, TF over GST control) with ETV1.
